The values below come from PubChem BioAssay AID631 (The Scripps Research Institute Molecular Screening Center, 2007).

Structures are written as SMILES. The campaign covered roughly 200,000 compounds. About 810 (0.41%) were called active. The list comes from a sample in which actives are over-represented; it also holds similar structures and randomly drawn compounds. A number with no mark means an inactive call. Rule as the data show it: active = activation above about 19%; inactive = the rest.

This assay deals with Peroxisome proliferator-activated receptor gamma (Homo sapiens) (UniProt P37231). The experiment in a line: enhancers of SRC-1 binding to PPARgamma – biochemical, primary screen (AID 631).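 Also: 0% = DMSO and 100% = reference agonist.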 The conditions noted are these: PPARgamma-SRC-1 coactivator recruitment biochemical assay; at 8 µM; hits give high values.
Sequence of Peroxisome proliferator-activated receptor gamma (Homo sapiens) (P37231 whole entry, looked up): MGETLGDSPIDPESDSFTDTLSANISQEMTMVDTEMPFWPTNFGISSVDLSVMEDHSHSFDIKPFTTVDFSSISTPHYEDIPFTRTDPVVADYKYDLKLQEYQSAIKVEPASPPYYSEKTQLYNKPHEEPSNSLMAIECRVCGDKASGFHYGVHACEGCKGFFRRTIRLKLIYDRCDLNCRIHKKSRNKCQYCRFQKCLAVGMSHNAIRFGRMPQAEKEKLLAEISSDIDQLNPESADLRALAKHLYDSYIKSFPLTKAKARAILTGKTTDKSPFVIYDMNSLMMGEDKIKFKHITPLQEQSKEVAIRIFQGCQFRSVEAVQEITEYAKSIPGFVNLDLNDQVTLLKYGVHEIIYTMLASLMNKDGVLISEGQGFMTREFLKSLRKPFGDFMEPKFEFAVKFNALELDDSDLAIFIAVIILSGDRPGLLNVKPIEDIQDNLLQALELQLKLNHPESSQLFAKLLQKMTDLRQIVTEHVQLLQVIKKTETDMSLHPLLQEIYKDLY
For the compound `COc1ccc2c(c1)CCc1cn3ncc(C#N)c3nc1-2`, the activation was 2.5%.

For `NC(=O)CSc1oc(-c2cccs2)nc1S(=O)(=O)c1ccccc1`, the activation was 20.3% (active).

As to `CSCCC(=O)N1CCCC(CNC(=O)c2ccccc2Cl)C1` (stereo not drawn), the activation is 6%.

Regarding `CCOP(=O)(OCC)C(Nc1ccc([N+](=O)[O-])cc1)c1ccc(Cl)cc1` (stereo not drawn), the activation was -6.5%.

For `COc1cc(C2C(C(=O)c3ccc(C)o3)=C(O)C(=O)N2CCc2ccccc2)ccc1O` (stereo not drawn), the activation is 4.9%.

`COc1cccc(CNC(=O)Cc2csc(Nc3nc(=S)[nH]c4ccccc34)n2)c1`: the activation was -3.6%.

On to `CCN(CC)CCCNC(=O)CCc1ccccc1`, for which the activation was 3.3%.

`O=C(O)/C=C\C(=O)Nc1ccc(OCc2ccccc2)cc1`: the activation was 5.5%.

In the case of `COc1ccc(C2c3[nH]c4ccccc4c3CCN2CCCn2cccn2)cc1C` (stereo not drawn), the activation is -5%.

Turning to `Cc1n[nH]c(=S)n1/N=C/c1ccc(Br)o1`, the activation is 7.5%.

Consider `CN(C)/C(=N\OC(=O)c1ccccc1)c1nonc1N`, for which the activation is 2.5%.

With `Cn1c(=O)cc(SCC(=O)N2CCN(C(=O)c3ccco3)CC2)c2ccccc21`, the activation is 49.4% (active).

As for `CCOc1cnc(-c2c(-c3ccccc3Cl)noc2C)o1`, the activation was 9.5%.

Consider `O=C(C1CCN(S(=O)(=O)c2cccs2)CC1)N1CCCCCC1`, for which the activation was -1.2%.

For `CCCn1c(=S)[nH]c2ccc(C(F)(F)F)cc21`, the activation was 7.7%.

For the compound `CNC(=S)Nc1ccc([N+](=O)[O-])cc1`, the activation is 7.4%.

On to `COc1ccccc1C1/C(=C(/O)c2ccc(OC(C)C)cc2)C(=O)C(=O)N1c1cc(C)on1` (stereo not drawn), for which the activation was 16.5%.

Consider `O=C1CN(C(=O)COC(=O)c2cnc(Cl)c(Cl)c2)c2ccccc2N1`, for which the activation is 8.3%.

`COc1cccc2c1CCC(NC(C)=O)C2=O` (stereo not drawn): the activation is 0.5%.

For the compound `Cn1c(-c2sc3cc(C(F)(F)F)cnc3c2-c2ccccc2)n[nH]c1=S`, the activation is 36.3% (active).

`COc1ccc(-c2nnco2)cc1OC`: the activation was -4%.

With `Cc1nn(CC(=O)NCc2ccccn2)c(C)c1[N+](=O)[O-]`, the activation was 5.4%.

Consider `O=C(O)c1ccn(COc2ccc(Br)cc2)n1`, for which the activation was 7.4%.

On to `C/C(=N\Nc1nc(N2CCOCC2)nc(N2CCOCC2)n1)c1ccc([N+](=O)[O-])cc1`, for which the activation was 1.7%.

`COC(=O)c1cccnc1NC(=S)NC(C)C`: the activation is 5.1%.

As for `Cc1cccc(-c2ncc(CN3CCC(CO)(CCCc4ccccc4)CC3)cn2)c1`, the activation is 5.8%.

In the case of `Cc1ccc(C(=O)Nc2nnc(-c3cccs3)s2)cc1C`, the activation was 21.8% (active).

On to `CCSc1nc(-c2ccc(OC)cc2)cc(-c2ccc(OC)cc2)c1C#N`, for which the activation is -1.5%.

For `COCCN(C(=O)c1ccccc1F)c1c(N)n(Cc2ccccc2)c(=O)[nH]c1=O`, the activation is -2.5%.

As to `CNS(=O)(=O)c1ccc(N2CCCC2=O)c([N+](=O)[O-])c1`, the activation is -1.5%.

Consider `CCc1ccc(-n2c(SCc3cc(=O)n4cc(Br)ccc4n3)nc3[nH]ncc3c2=O)cc1`, for which the activation was 23.4% (active).

For `CC(C)NC(=O)CSc1ccccc1C(=O)NCc1ccc2c(c1)OCO2`, the activation was -1.4%.

Turning to `Cc1nc(-c2ccccc2)sc1-c1nc(-c2ccccc2)ncc1S(=O)(=O)c1ccccc1`, the activation was 19.3% (active).

On to `COc1ccc(NS(=O)(=O)c2cc(NC(=O)CC(=O)c3ccc([N+](=O)[O-])cc3)ccc2C)cc1`, for which the activation was 2.2%.

For `COC(=O)C[n+]1cccc2ccccc21`, the activation was 4.1%.

For the compound `CC(=O)Nc1ccc(CN2CCN(Cc3ccc(F)c(F)c3)C(CCO)C2)cc1` (stereo not drawn), the activation is 3.4%.

In the case of `CCCN1CNC(=S)N(CCc2ccccc2)C1`, the activation was 4%.

As for `CCC(C)(C)NC(=O)C(c1ccccn1)N(C(=O)c1csnn1)c1ccccc1` (stereo not drawn), the activation was 3.1%.

Take `COc1ccc(OC)c(-c2csc(NC(=O)C3=NNC(=O)CC3)n2)c1`: the activation is -3.7%.

Regarding `COc1ccc(/C(O)=C2/C(=O)C(=O)N(c3nc(C)c(C)s3)C2c2ccco2)cc1` (stereo not drawn), the activation is 22.1% (active).

Consider `c1csc(-c2nnc(COc3ccc4c(c3)OCO4)o2)c1`, for which the activation is 0.1%.

Take `COC(=O)c1[nH]c2ccccc2c1NS(=O)(=O)c1ccc(OC)cc1OC`: the activation is 6.1%.

On to `COc1ccc(/C(O)=C2\C(=O)C(=O)N(Cc3ccco3)C2c2ccc(OC)cc2OC)cc1` (stereo not drawn), for which the activation is 2%.

In the case of `O=C(O)C1C2CC2CN1C(=O)c1ccc(Cl)cc1Cl` (stereo not drawn), the activation was 4.2%.

Regarding `CCOc1cc(C2C(C(=O)OC(C)C)=C(C)NC3=C2C(=O)CCC3)cc([N+](=O)[O-])c1O` (stereo not drawn), the activation is -1%.

In the case of `Cc1ccc(C(=O)Oc2coc(CSc3nnc(NC(=O)c4cccs4)s3)cc2=O)cc1C`, the activation is -0.6%.

On to `Cc1cc(NC(=O)COC(=O)COc2ccc(Cl)cc2C)c([N+](=O)[O-])cc1C`, for which the activation is -2.9%.

With `Cn1c(CO)cnc1SCc1ccccc1`, the activation is 6.4%.

Consider `CC(C)(C)CC(=O)Nc1nnc(SCC(=O)NCc2cccs2)s1`, for which the activation was 10.6%.

For the compound `COc1ccc(C(=O)OCC(=O)NCC2CCCO2)cc1[N+](=O)[O-]` (stereo not drawn), the activation is 15%.

On to `O=c1c2ccccc2c(-c2ccccc2)nn1Cc1ccccc1`, for which the activation was 1%.

With `Cc1ccc(NC(=O)CC2C(=O)N(Cc3ccccc3)C(=S)N2NC(=O)c2cccc(F)c2)c(C)c1` (stereo not drawn), the activation was -0.5%.

Consider `O=C(CSc1nc2c(cnn2-c2ccc(F)cc2)c(=O)[nH]1)N1CCCCCC1`, for which the activation was 1.2%.

As for `Cc1cccc(OCc2ccc(C(=O)Nc3ccc(F)cc3)cc2)c1`, the activation is 8.1%.

On to `CCCc1nnc(NC(=O)c2cccs2)s1`, for which the activation was -1.6%.

In the case of `Cc1cc(C)c2cc(CN(Cc3nnnn3Cc3ccc(F)cc3)C3CCCC3)c(=O)[nH]c2c1`, the activation was 2.6%.

As to `Cc1ccc(Cc2cnc(NC(=O)/C(C#N)=C/c3ccc(-c4cccc([N+](=O)[O-])c4)o3)s2)cc1`, the activation was 2.6%.

Consider `Cc1cc(C)c2cc(CN(Cc3cccs3)Cc3nnnn3CC3CCCO3)c(=O)[nH]c2c1` (stereo not drawn), for which the activation was 23.5% (active).

Take `CCOc1cccc(C(=O)Nc2cccnc2)c1`: the activation is 4.5%.

Regarding `COc1ccc(/C=C/C2=CC(C)(C)NC(=S)N2)c(OC)c1`, the activation was -5.6%.

Regarding `CC(=O)c1sc2nc(SCC(=O)N3CCCCC3)[nH]c(=O)c2c1C`, the activation is 19.1% (active).

Regarding `Cc1ccc(C(=O)NCC(=O)O)cc1S(=O)(=O)N1CCCCC1`, the activation is 2.2%.

Turning to `O=C(/C=C/c1cnc2ccccc2n1)NC1CCCCCC1`, the activation is -0.4%.

Turning to `Cc1ccc(NS(=O)(=O)c2cccs2)cc1S(=O)(=O)N1CCCCCC1`, the activation was 27.9% (active).

For `COC(=O)CSc1nccc(-c2cccs2)n1`, the activation is 4.8%.

`COc1ccc(-c2ccc(CNCCCN3CCOCC3)o2)cc1Cl`: the activation is 10.2%.

With `COc1cc(C(=O)NCc2nnc(SCC(=O)Nc3nc4ccc(C)cc4s3)o2)cc(OC)c1OC`, the activation is 4.6%.

On to `Cc1ccc(-c2csc(SCC(=O)Nc3cc(C)on3)n2)cc1`, for which the activation was -4%.

In the case of `COCCCNC(=S)NNC(=O)C(O)(c1ccccc1)c1ccccc1`, the activation was -2.3%.

For the compound `COc1ccc2c(Cl)c(-c3nnco3)sc2c1`, the activation is 24.2% (active).

On to `O=C(COc1cccc2ccccc12)Nc1cc(S(=O)(=O)N2CCOCC2)ccc1N1CCOCC1`, for which the activation is 5.6%.

For the compound `Cc1nc(-c2ccccc2)sc1C(=O)/C=C/c1ccccc1`, the activation is -1.9%.

In the case of `CC1(C)C(C=C(Cl)Cl)C1C(=O)N(Cc1ccc(Cl)cc1)C1CCS(=O)(=O)C1` (stereo not drawn), the activation is 1.5%.

On to `Cc1cc(C)c2nc(N3CCCC3)c(C#N)cc2c1`, for which the activation is 3.7%.

Consider `CC1=C(C(=O)N(C)C)C(c2ccccc2OC(F)F)NC(=O)N1` (stereo not drawn), for which the activation was 6.7%.

As to `CC(Sc1cccc[n+]1[O-])C(=O)Nc1cccc(S(=O)(=O)N2CCOCC2)c1` (stereo not drawn), the activation is -5.3%.

Regarding `O=C(Cc1ccccc1Cl)N1CCN(c2ccccn2)CC1`, the activation was -1%.

In the case of `Cc1cccc(NC(=O)c2cc([N+](=O)[O-])ccc2N2CCN(C)CC2)c1`, the activation is 10.3%.
